The supplement of paper PMC10646978
± gives the standard deviation.

How the values were obtained:
Conditions in all cases: modulator concentration 10 µM
[1] = test system: RAW-Dual (murine macrophage reporter line); assay: NF-kB reporter (SEAP) activity fold change vs agonist alone; higher = enhanced NF-kB activity
In short: (§1)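 In 384-well plates holding 50 000 RAW-Dual murine macrophage reporter cells per well, compound at 10 μM final was pre-incubated for 1 hour at 37 °C, after which a PRR agonist was added overnight. Supernatant SEAP read with QUANTI-Blue at 620 nm absorbance reported NF-κB, and Lucia luciferase read with QUANTI-Luc luminescence reported IRF. Fold change values come from dividing each reporter signal by the mean of agonist-only control wells on the same plate, averaged over replicate plates with propagated errors.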

[2] = test system: RAW-Dual (murine macrophage reporter line); assay: IRF reporter (Lucia luciferase) activity fold change vs agonist alone; higher = enhanced IRF activity
In short: as §1

[3] = test system: RAW-Dual (murine macrophage reporter line); assay: viability score (confluency relative to resting cells, overnight) (fraction); higher = more viable, active = viable (0.7 or more)
In short: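 Two confluency masks, generated with IncuCyte software over all imaged wells, were applied to IncuCyte images of RAW-Dual macrophages. The cells, in 384-well plates, had been exposed overnight to 10 μM final compound. The viability score is confluency as a fraction of resting cells, and a compound met the cutoff only with both masks above 70% of resting cells.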

[4] = agonist: CpG ODN 1826 0.5 ug/mL

SMILES | NF-kB reporter [1, 4] | NF-kB reporter ([1]; agonist: LPS 0.1 ug/mL) | NF-kB reporter ([1]; agonist: MPLA […]) | IRF reporter ([2]; agonist: 3'3'-cGAMP 10 ug/mL) | IRF reporter ([2]; agonist: LPS 0.1 ug/mL) | IRF reporter ([2]; agonist: MPLA […]) | viability score [3]
Cc1ccc(-n2c(=O)c3c4c(sc3n3c(S)nnc23)CCCC4)cc1 | 0.968 ± 0.063 | 1.07 ± 0.069 | 0.923 ± 0.1 | 0.959 ± 0.035 | 1.41 ± 0.21 | 1.15 ± 0.1 | 0.993 (active)
Cc1c(C)n2c3c(=O)n(Cc4ccccc4F)c(=O)n(C)c3nc2n1CCCN1CCOCC1 | 0.843 ± 0.062 | 1.1 ± 0.087 | 0.958 ± 0.052 | 1.11 ± 0.089 | 1.06 ± 0.14 | 1.05 ± 0.37 | 1.01 (active)
N#Cc1nc(-c2ccc(COc3ccc(Cl)cc3)o2)oc1N1CCCCC1 | 0.826 ± 0.063 | 1.29 ± 0.14 | 1.13 ± 0.075 | 1.21 ± 0.047 | 1.57 ± 0.1 | 1.12 ± 0.15 | 0.998 (active)
Cc1cn2c(nc1=O)OC1C(O)C(CO)OC12 (centres undefined) | 1.01 ± 0.08 | 1.02 ± 0.075 | 0.953 ± 0.091 | 1.02 ± 0.048 | 1.29 ± 0.2 | 1.44 ± 0.4 | 1.03 (active)
O=C(OCCO)c1cc(Cl)c(C(=O)OCCO)cc1Cl | 0.979 ± 0.062 | 1 ± 0.065 | 0.936 ± 0.079 | 0.987 ± 0.034 | 1.49 ± 0.1 | 1.23 ± 0.11 | 1 (active)
C=C1C(=O)OC2C1CCC(C)=CCCC1(C)OC21 (centres undefined) | 0.0586 ± 0.0046 | 0.0442 ± 0.0037 | 0.0844 ± 0.008 | 0.0346 ± 0.011 | 0.025 ± 0.0055 | 0.0274 ± 0.0061 | 0.253 (inactive)
Cc1c(Cl)cccc1NC(=O)C(Cl)=Cc1ccccc1 | 0.757 ± 0.082 | 0.929 ± 0.11 | 1.07 ± 0.095 | 0.799 ± 0.04 | 1.13 ± 0.068 | 1.25 ± 0.11 | 1.01 (active)
CC(=O)OC(OC(C)=O)c1ccc([N+](=O)[O-])s1 | 0.0633 ± 0.01 | 0.0636 ± 0.0089 | 0.156 ± 0.012 | 0.0166 ± 0.0041 | 0.0362 ± 0.0098 | 0.0457 ± 0.011 | 0.177 (inactive)
Cc1c(C(=O)NN)sc(-c2ccccc2)c1C#N | 0.868 ± 0.071 | 1.13 ± 0.074 | 0.987 ± 0.034 | 0.562 ± 0.071 | 1.08 ± 0.12 | 1.43 ± 0.29 | 0.998 (active)
COC(=O)Nc1nc2cc(C(=O)c3ccccc3)ccc2[nH]1 | 1.96 ± 0.28 | 1.23 ± 0.23 | 1.31 ± 0.13 | 0.093 ± 0.0033 | 1.04 ± 0.19 | 1.6 ± 0.22 | 0.661 (inactive)
Cc1ncn(CCNC(=O)Nc2ccc(OC(F)(F)F)cc2)c(=O)c1C | 1.14 ± 0.077 | 1.08 ± 0.088 | 1.01 ± 0.061 | 0.901 ± 0.035 | 1.06 ± 0.05 | 1.11 ± 0.25 | 0.998 (active)
Cc1ccc(NC(=O)CSc2nc3ccccc3[nH]2)cc1.Cl | 1.28 ± 0.37 | 1.15 ± 0.1 | 1.02 ± 0.068 | 0.764 ± 0.036 | 1.19 ± 0.13 | 1.42 ± 0.16 | 0.388 (inactive)
CC1(C)CC(=O)C2=C(C1)OC(N)=C(C#N)C21CCCC1 | 1.04 ± 0.18 | 0.94 ± 0.08 | 0.933 ± 0.072 | 0.91 ± 0.025 | 1.13 ± 0.15 | 1.3 ± 0.13 | 1 (active)
CC(C)Sc1ccc(CC(=O)NC2CCN(c3cc4c(nn3)CCCC4)CC2)cc1 | 0.556 ± 0.041 | 1.19 ± 0.11 | 1.02 ± 0.076 | 0.847 ± 0.04 | 1.26 ± 0.27 | 1.51 ± 0.47 | 0.973 (active)
CO[C@@]1(NC(=O)CSCC#N)C(=O)N2C(C(=O)[O-])=C(CSc3nnnn3C)CS[C@@H]21 [Prestw-700] | 0.993 ± 0.095 | 1.02 ± 0.088 | 0.927 ± 0.063 | 1 ± 0.033 | 1.47 ± 0.13 | 1.24 ± 0.12 | 0.997 (active)
Cc1ccc(Nc2cc(N3CCCCC3)c(N)c3c2C(=O)c2ccccc2C3=O)cc1 | 1.26 ± 0.23 | 1.09 ± 0.067 | 0.964 ± 0.12 | 1 ± 0.057 | 1.56 ± 0.21 | 1.12 ± 0.12 | 0.996 (active)
c1ccc(Nc2nc(Nc3ccccc3)nc(N3CCCCC3)n2)cc1 | 0.605 ± 0.04 | 1.01 ± 0.062 | 0.977 ± 0.064 | 1.05 ± 0.053 | 1.53 ± 0.15 | 1.22 ± 0.2 | 0.995 (active)
Cc1c(Cl)ccc2c1NC(C(=O)O)C1CC=CC21 (centres undefined) | 0.814 ± 0.045 | 1.05 ± 0.092 | 0.755 ± 0.063 | 0.615 ± 0.034 | 1.19 ± 0.091 | 1.13 ± 0.099 | 0.994 (active)
CC1(C)NC(=O)N(c2ccc([N+](=O)[O-])c(C(F)(F)F)c2)C1=O | 1.26 ± 0.41 | 1.11 ± 0.23 | 0.897 ± 0.052 | 0.868 ± 0.035 | 1.17 ± 0.21 | 1.25 ± 0.2 | 0.968 (active)
NC(=O)OCC(COC(N)=O)c1ccccc1 | 1.06 ± 0.079 | 1.02 ± 0.05 | 1.04 ± 0.095 | 1.16 ± 0.26 | 0.945 ± 0.062 | 0.94 ± 0.11 | 1 (active)
CNCC[C@H](Oc1cccc2ccccc12)c1cccs1 | 0.087 ± 0.0072 | 0.8 ± 0.08 | 1.08 ± 0.058 | 0.262 ± 0.019 | 1.02 ± 0.2 | 1.01 ± 0.27 | 0.333 (inactive)
CNC1CCC(c2ccc(Cl)c(Cl)c2)c2ccccc21.Cl (centres undefined) | 0.571 ± 0.096 | 0.765 ± 0.097 | 1.11 ± 0.25 | 0.52 ± 0.016 | 1.94 ± 0.19 | 2.12 ± 0.33 | 0.661 (inactive)
COC(=O)c1ccc(CN2CCc3ccccc3C2)cc1 | 0.82 ± 0.089 | 1.17 ± 0.08 | 1.3 ± 0.059 | 0.832 ± 0.052 | 0.974 ± 0.1 | 1.5 ± 0.36 | 0.938 (active)
CSc1nc2ccc(Nc3nc(N4CCCC4)nc(N4CCCC4)n3)cc2s1 | 0.838 ± 0.086 | 0.962 ± 0.06 | 1.05 ± 0.096 | 0.906 ± 0.043 | 1.31 ± 0.13 | 1.55 ± 0.15 | 1.02 (active)
CC1(C)CC(=O)C=C(Nc2ccc(Br)c(Cl)c2)C1 | 0.734 ± 0.066 | 0.962 ± 0.067 | 0.839 ± 0.083 | 1.14 ± 0.06 | 1.08 ± 0.066 | 1.08 ± 0.12 | 1.02 (active)
NC(=O)c1ncn([C@@H]2O[C@H](CO)[C@@H](O)[C@H]2O)c1N | 1.11 ± 0.086 | 1.03 ± 0.051 | 1.04 ± 0.041 | 0.94 ± 0.052 | 0.977 ± 0.089 | 0.949 ± 0.12 | 0.994 (active)
CCN(CC)c1ccc(NC(=O)C(C)(C)C)cc1 | 0.969 ± 0.075 | 1.02 ± 0.075 | 0.98 ± 0.12 | 0.901 ± 0.074 | 1.22 ± 0.17 | 1.36 ± 0.25 | 1.04 (active)
